The AC50 is the midpoint of the concentration-response curve, whichever way the signal moves.

Records with an inconclusive call do not appear. Activity calls are given as the source filed them. The calls were made as follows: active = hit-call score of the fitted dose curve at least 0.9, where 1 is the maximum; inconclusive = response in the unintended direction; inactive = score below 0.9.

The test system of this test is rainbow trout Peroxisome Proliferator-activated Receptor alpha (PPARa), gene 110490141. Put plainly: ATG_rtPPARa_EcoTox2: Attagene TRANS-FACTORIAL EcoTox-2 HepG2 Assay for rainbow trout Peroxisome Proliferator-activated Receptor alpha (PPARa). How it is done:
ATG_EcoTox2 is a cell-based, multiplexed assay created by modifying the existing Attagene TRANS-FACTORIAL system to include a panel of nuclear receptors from some or all the following species: human (Homo sapiens), african clawed frog (Xenopus laevis), rainbow trout (Oncorhynchus mykiss), japanese medaka (Oryzias latipes), and zebrafish (Danio rerio). The ECOTOX2-FACTORIAL format uses HepG2, a human liver cell line, with measurements taken at 24 hours after chemical dosing in a 24-well plate. ATG_rtPPARa_EcoTox2 is one of 29 assay components calculated in the ATG_EcoTox2 assay. It is designed to make measurements of mRNA induction, a form of inducible reporter, as detected with fluorescence intensity signals by Reverse transcription polymerase chain reaction (RT-PCR) and Capillary electrophoresis technology.The assay endpoint […] was analyzed in the positive analysis fitting direction relative to DMSO as the negative control and baseline of activity. Using a type of inducible reporter, measures of mRNA for gain-of-signal activity can be used to understand the reporter gene at the transcription factor-level as they relate to the gene PPARa. Furthermore, this assay endpoint can be referred to as a primary readout, because this assay has produced multiple assay endpoints where this one serves a reporter gene function. To generalize the intended target to other relatable targets, this assay endpoint is annotated to the nuclear receptor intended target family, where the subfamily is non-steroidal.
Human liver HepG2 cells are transiently transfected with multiple reporter transcription units (MRTUs) in 6-well plates using FuGene 6 reagent (Roche; 3 ml FuGene/1 mg DNA). The MRTU constructs are regulated by a cis-regulating element (promoter). Each RTU expresses a GAL4-UAS that regulates the transcription of a nearby target reporter gene sequence. A major difference between the CIS and TRANS system is that in CIS activities of endogenous TFs are measured, whereas the TRANS assay evaluates changes in activities of exogenous, chimeric NR-Gal4 proteins. […] At the end of 24 hour incubation, total RNA was isolated using TriZol reagent (Invitrogen). The isolated RNA is then reverse-transcribed using oligo(dT) primer and Mo-MLV reverse transcriptase (Invitrogen) with DNAse I (Ambion) treatment for 30 min. The one-tenth of the produced cDNA was amplified by PCR using Taq DNA polymerase (Invitrogen) and two reporter sequence-specific primers. The PCR products were fluorescently labeled by primer extension with 6-arboxyfluorescein (6-FAM) 5'-labeled reporter sequence-specific primer (2 min at 95 C, 20 s at 68 C and 10 min at 72 C) and these products were digested with 5U of HpaI (New England Biolabs) for 2h at 37 C. The fragments were purified using Qiaquick PCR columns (Qiagen), analyzed on an ABI 3130xL genetic analyzer (Applied Biosystems) with peak positions identified by using a set of X-rhodamine (ROX)-labeled MapMarker1000 molecular weight standards (BioVentures). The raw capillary electrophoresis data was processed using Attagraph software (Attagene).
As for `CC(C)(Oc1ccc(CCNC(=O)c2ccc(Cl)cc2)cc1)C(=O)O`, the AC50 was 41.3 µM (active). Turning to `Cc1cccc(Nc2cc(Cl)nc(SCC(=O)O)n2)c1C`, the AC50 is 25 µM (active). Consider `Cc1nc(-c2ccc(C(F)(F)F)cc2)sc1C(=O)NCc1ccc(OC(C)(C)C(=O)O)cc1`, for which the AC50 was 0.0823 µM (active). Turning to `CN(CCOc1ccc(CC2SC(=O)NC2=O)cc1)c1ccccn1` (configuration not stated), the AC50 is 6.15 µM (active). On the same count and under the same terms, in the case of `Cc1ccc(C)c(OCCCC(C)(C)C(=O)O)c1` it was 10.4 µM (active). In the case of `C=C(c1ccc(C(=O)O)cc1)c1cc2c(cc1C)C(C)(C)CCC2(C)C`, the compound was classed as inactive. As to `CC(c1cc2ccccc2s1)N(O)C(N)=O` (configuration not stated), the outcome was inactive. For `CC(C)(Oc1ccc(Cl)cc1)C(=O)O`, the compound was classed as inactive. As to `C[C@]12C=CC(=O)C=C1CC[C@@H]1[C@@H]2C(=O)C[C@@]2(C)[C@H]1CC[C@]2(O)C(=O)CO`, the compound was called inactive. On the same count and under the same terms, next, `C[C@@H]1C[C@H]2[C@@H]3CCC4=CC(=O)C=C[C@]4(C)[C@@]3(F)[C@@H](O)C[C@]2(C)[C@@]1(O)C(=O)COP(=O)(O)O`: “inactive”; `CC(C)OC(=O)C(C)(C)Oc1ccc(C(=O)c2ccc(Cl)cc2)cc1`: “inactive”. For the compound `CC(C)(Oc1ccc(C2CC2(Cl)Cl)cc1)C(=O)O` (configuration not stated), the AC50 was 75.3 µM (active).

The record behind these values is PubChem BioAssay AID2284347 (EPA ToxCast).
